The results in this text go back to PubChem BioAssay (Tox21).

SMILES strings stand for the structures. Inconclusive results are not listed. Calls of active or inactive are those of the source. Unless noted, the call rests on the fitted dose curve.

The nature of assay [1]: Nuclear factor erythroid 2-related factor 2/antioxidant responsive element (Nrf2/ARE) small molecule agonists: qHTS cell viability counter screen in human keratinocytes (AID 1919968; active means well fitted curve in the direction sought with a large enough effect in the repeat runs; an effect the other way counts as inactive or inconclusive; further: nearly all actives have a fitted effect of over 55% in size; further: potency means the concentration at half of the fitted maximal effect). The method, boiled down:
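Seed 1,500 KeratinoSens cells per well, then incubate 5 h at 37 C/5% CO2. Add compounds in DMSO and incubate 23 h. Add CellTiter-Fluor, wait 1 h and read fluorescence.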

The nature of assay [2]: Nuclear factor erythroid 2-related factor 2/antioxidant responsive element (Nrf2/ARE) small molecule agonists: luciferase reporter gene qHTS assay in human keratinocytes (AID 1919969). Further: nearly all actives have a fitted effect of over 35% in size. Further: potency means the concentration at half of the fitted maximal effect. A general note: Reporter assays use an easily measured gene product as a stand-in for the process of interest.
In assay [3] the target is Gonadotropin-releasing hormone receptor (Homo sapiens) (UniProt P30968). Description: Human gonadotropin-releasing hormone receptor (GnRHR) small molecule agonists, calcium flux assay in GnRHR-HEK293 cells (AID 1920063). Further: nearly all actives have a fitted effect of over 35% in size. In outline:
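Cells: HEK293 stably expressing human GnRHR. Steps: overnight (18 h) culture, 1 h calcium dye loading at 37 C, compound addition, kinetic fluorescence read at 480/540 nm. Each compound tested at 15 concentrations in triplicate.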
On the technique in general: A change in cytosolic calcium serves as a functional read-out for many receptors and channels.

Assay [4] concerns the target KiSS-1 receptor (Homo sapiens) (UniProt Q969F8). Kind of assay: Human kisspeptin (KISS1R) small molecule agonists, calcium flux assay in KISS1R-HEK293 cells (AID 1920064; active means well fitted curve in the direction sought with a large enough effect in the repeat runs; an effect the other way counts as inactive or inconclusive). The method, boiled down: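 Cells plated and incubated 18 h; dye added, 1 h at 37 C; compounds in DMSO pinned in; signal read at 480/540 nm every second for 3 min. Each compound tested at 15 concentrations in triplicate.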

The nature of assay [5]: G protein-coupled receptor (GPCR) small molecule agonists, calcium flux assay: HEK293 wild type cell line counter screen (AID 1920065). In outline:
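Counter-screen of the Tox21 10K library for non-specific calcium release: dye-loaded cells received compounds in DMSO and were monitored by kinetic fluorescence (480/540 nm, 3 min). Fifteen concentrations, run in triplicate.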

Assay [6] in a line: p53 small molecule agonists, cell-based qHTS assay with human liver microsomes: qHTS cell viability counter screen (AID 1963579). Further: nearly all actives have a fitted effect of over 45% in size. Further: potency means the concentration at half of the fitted maximal effect. In outline:
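p53RE-bla cells, 4,000/well, dosed 5 hours after plating, with human liver microsomes (0.5 mg/mL final) plus NADPH (0.5 mg/mL final), 16 hours at 37 C. Viability read as CellTiter-Glo luminescence after 30 min at room temperature.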

Assay [7] in a line: p53 small molecule agonists, cell-based qHTS assay with rat liver microsomes: qHTS cell viability counter screen (AID 1963580). Further: nearly all actives have a fitted effect of over 45% in size. In outline:
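Intracellular ATP, by CellTiter-Glo luminescence, defines viability. HCT-116 p53RE-bla cells, 4,000 per well, were compound-treated in the presence of rat liver microsomes and NADPH for 16 h at 37 C.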
For orientation: In qHTS, concentration-response curves come from the screen itself.

A short description of assay [8]: p53 small molecule agonists, cell-based qHTS assay: qHTS cell viability counter screen (AID 1963581). Further: nearly all actives have a fitted effect of over 45% in size. Further: potency means the concentration at half of the fitted maximal effect. The method, boiled down: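 Cells: HCT-116 with p53 response element-driven beta-lactamase. Treatment: 16 h, 37 C, compounds in DMSO. Read: CellTiter-Glo luminescence after 30 min RT.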
A short description of assay [9]: p53 small molecule agonists, cell-based qHTS assay (AID 1963582; active means well fitted activation curve with a large enough effect in the signal ratio in the repeat runs, not every such curve was filed as active; the % refers to the signal ratio). The method, boiled down:
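Quantitative HTS in p53RE-bla cells: after a 5 h settling period, compounds delivered in DMSO were left on cells for 16 h at 37 C, and reporter induction was measured as fluorescence following 2 h substrate loading.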

Assay [10] deals with 5-hydroxytryptamine receptor 2A (Homo sapiens) (UniProt P28223). Kind of assay: 5-hydroxytryptamine receptor 2A (HTR2A) small molecule antagonists, cell-based qHTS assay (AID 1963586). Further: nearly all actives have a fitted effect of over 45% in size. The method, boiled down: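 Antagonist-mode intracellular calcium assay: DOI (4 nM) added after 5 min compound pre-incubation at room temperature to dye-loaded HTR2A-CHO cells. Fluorescence followed for 3 min, sampled every second.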

The target is the same in assay [11]. Description: 5-hydroxytryptamine receptor 2A (HTR2A) small molecule agonists, cell-based qHTS assay (AID 1963587). Further: nearly all actives have a fitted effect of over 30% in size. The method, boiled down:
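Kinetic calcium-flux fluorescence (2 min, 1 sec intervals) after compound addition in agonist mode. HTR2A-CHO cells were cultured 18 h, then dye-loaded 1 h at 37 C.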

Assay [12] deals with Muscarinic acetylcholine receptor M1 (Homo sapiens) (UniProt P11229). Kind of assay: Cholinergic receptor muscarinic 1 (CHRM1) small molecule antagonists, cell-based qHTS assay (AID 1963588). Further: nearly all actives have a fitted effect of over 40% in size. The method, boiled down:
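CHRM1-CHO calcium-flux assay, antagonist mode. Cells were seeded 18 h, dye-loaded 1 h at 37 C and given compound for 5 min at RT, then acetylcholine was added at 50nM. FDSS fluorescence was read 3 min; 15 concentrations, three runs.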

The target is the same in assay [13]. Kind of assay: Cholinergic receptor muscarinic 1 (CHRM1) small molecule agonists, cell-based qHTS assay (AID 1963589). Further: nearly all actives have a fitted effect of over 35% in size. In outline:
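Agonist-mode qHTS in CHO cells stably carrying human muscarinic M1. Intracellular calcium is tracked by fluorescence every second after compound transfer; each compound runs at 15 concentrations in three independent runs.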

Assay [14] can be described thus: cAMP Responsive Elements (CRE) small molecule agonists, cell-based qHTS assay (AID 1963590). The method, boiled down: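 Agonist mode qHTS in CRE-bla HEK 293T cells: compounds dosed from DMSO for 3 h at 37 C/5% CO2, followed by LiveBLAzer B/G FRET substrate for 2 h at room temperature.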
Assay [15] can be described thus: cAMP Responsive Elements (CRE) small molecule antagonists, cell-based qHTS assay (AID 1963591; active means well fitted inhibition curve with a large enough effect in the signal ratio in the repeat runs, not every such curve was filed as active; the % refers to the signal ratio). The method, boiled down:
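Antagonist mode: test compounds are co-incubated with the adenylyl cyclase activator NKH477 (0.25 uM final) on CRE-bla HEK293T cells for 3 h at 37 °C, followed by LiveBLAzer substrate loading.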

Assay [16] deals with Beta-2 adrenergic receptor (Homo sapiens) (UniProt P07550). Description: Adrenergic beta2 receptor (ADRB2) small molecule antagonists, cell-based qHTS assay (AID 1963592). Further: series mostly up to about 92 µM; nearly all actives have a fitted effect of over 50% in size. The method, boiled down: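 Cells (CHO, stable ADRB2 overexpression) incubated 18-20hr at 37C; compounds added from DMSO; agonist mix (1nM isoproterenol, 100uM IBMX, 25uM Ro-20-1724) added; 0.5hr RT; d2-cAMP and anti-cAMP-cryptate added; 1hr RT; 665/615 nm read.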

Assay [17] shares this target. Description: Adrenergic beta2 receptor (ADRB2) small molecule agonists, cell-based qHTS assay (AID 1963593).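 Further: CHO cells stably overexpressing human ADRB2.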 The method, boiled down: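 CHO cells stably over-expressing ADRB2 were plated overnight at 37C, then dosed with compounds plus a stimulation mix containing 100uM IBMX and 25uM Ro-20-1724 for 0.5hr at room temperature. cAMP was measured by HTRF competition, 1hr.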

Assay [18] has as its target D(2) dopamine receptor (Homo sapiens) (UniProt P14416). Description: Dopamine D2 receptor (DRD2) small molecule agonists, cell-based qHTS assay (AID 1963594). Further: nearly all actives have a fitted effect of over 35% in size. The method, boiled down:
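cAMP accumulation in DRD2-HEK293 cells measured by HTRF after 1 h detection; compounds added 10 min before NKH477 (200nM […]) forskolin-analogue stimulation, 30 min at room temperature, with Ro20-1724 present at 0.1 mM final.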

Assay [19] has the same target. Description: Dopamine D2 receptor (DRD2) small molecule antagonists, cell-based qHTS assay (AID 1963595; active means well fitted inhibition curve with a large enough effect in the signal ratio in the repeat runs, with a control signal flat; the % refers to the signal ratio). The method, boiled down:
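HTRF cAMP read-out at 665 and 620 nm emission (340 nm excitation). Antagonist mode: compounds were tested against 12 nM quinpirole in DRD2-HEK293 cells, with 200 nM NKH477 raising cAMP and 0.1 mM Ro20-1724 blocking its breakdown.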

Assay [20] in a line: p53 small molecule agonists, cell-based qHTS assay with rat liver microsomes (AID 1963578). The method, boiled down:
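p53RE-bla cells, 4,000/well, pre-incubated 5 h, then given compounds plus rat liver microsomes (0.5 mg/mL final) and NADPH (0.5 mg/mL final). Incubation 16 h at 37 C; beta-lactamase reporter read by LiveBLAzer fluorescence after 2 h at room temperature.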

Gonadotropin-releasing hormone receptor (Homo sapiens), sequence (P30968 whole entry, looked up): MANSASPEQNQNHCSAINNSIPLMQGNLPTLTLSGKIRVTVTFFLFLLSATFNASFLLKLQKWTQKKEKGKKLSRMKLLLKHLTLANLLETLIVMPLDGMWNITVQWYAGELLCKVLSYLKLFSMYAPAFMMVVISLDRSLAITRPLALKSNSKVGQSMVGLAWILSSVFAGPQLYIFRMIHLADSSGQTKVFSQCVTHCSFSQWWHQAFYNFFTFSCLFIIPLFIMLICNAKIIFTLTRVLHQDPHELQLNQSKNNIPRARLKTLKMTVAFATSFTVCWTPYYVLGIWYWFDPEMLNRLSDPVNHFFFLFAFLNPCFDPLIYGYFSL
5-hydroxytryptamine receptor 2A (Homo sapiens), sequence (P28223 whole entry, looked up): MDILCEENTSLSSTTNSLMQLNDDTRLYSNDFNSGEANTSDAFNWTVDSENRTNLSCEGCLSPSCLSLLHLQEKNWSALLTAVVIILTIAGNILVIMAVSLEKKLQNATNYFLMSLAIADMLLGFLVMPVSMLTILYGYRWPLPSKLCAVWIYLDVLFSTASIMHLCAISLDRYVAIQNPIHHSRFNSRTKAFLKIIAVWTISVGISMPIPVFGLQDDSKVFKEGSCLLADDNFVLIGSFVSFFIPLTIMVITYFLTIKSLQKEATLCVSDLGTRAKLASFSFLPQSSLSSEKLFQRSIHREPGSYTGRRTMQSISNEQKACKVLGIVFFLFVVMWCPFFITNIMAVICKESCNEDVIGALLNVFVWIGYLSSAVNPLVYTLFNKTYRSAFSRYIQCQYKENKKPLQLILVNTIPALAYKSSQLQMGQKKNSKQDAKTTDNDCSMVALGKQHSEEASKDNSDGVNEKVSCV
Beta-2 adrenergic receptor (Homo sapiens), sequence (P07550 whole entry, looked up): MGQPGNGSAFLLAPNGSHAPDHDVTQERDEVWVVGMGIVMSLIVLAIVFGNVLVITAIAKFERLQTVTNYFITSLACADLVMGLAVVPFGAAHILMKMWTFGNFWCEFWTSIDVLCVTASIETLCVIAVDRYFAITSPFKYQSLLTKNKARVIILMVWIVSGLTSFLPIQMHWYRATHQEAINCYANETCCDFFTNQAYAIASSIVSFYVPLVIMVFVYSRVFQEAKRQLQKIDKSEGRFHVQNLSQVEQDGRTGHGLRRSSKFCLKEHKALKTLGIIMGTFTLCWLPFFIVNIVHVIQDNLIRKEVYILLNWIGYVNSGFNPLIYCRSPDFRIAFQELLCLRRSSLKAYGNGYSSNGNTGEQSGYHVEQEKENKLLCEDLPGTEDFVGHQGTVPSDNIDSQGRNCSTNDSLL
D(2) dopamine receptor (Homo sapiens), sequence (P14416 whole entry, looked up): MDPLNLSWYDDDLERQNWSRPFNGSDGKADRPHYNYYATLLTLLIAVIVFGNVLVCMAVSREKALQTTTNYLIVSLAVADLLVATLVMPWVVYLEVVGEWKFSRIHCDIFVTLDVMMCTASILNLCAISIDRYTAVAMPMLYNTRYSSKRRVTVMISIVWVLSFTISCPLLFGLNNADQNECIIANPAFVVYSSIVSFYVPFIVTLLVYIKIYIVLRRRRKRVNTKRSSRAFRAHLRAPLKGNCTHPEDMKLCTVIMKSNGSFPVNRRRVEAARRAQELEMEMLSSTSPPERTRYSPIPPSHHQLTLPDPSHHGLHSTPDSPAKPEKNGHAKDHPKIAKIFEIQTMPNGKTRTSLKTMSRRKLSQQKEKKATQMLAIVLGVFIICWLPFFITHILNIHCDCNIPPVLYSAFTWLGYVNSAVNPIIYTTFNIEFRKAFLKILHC
Muscarinic acetylcholine receptor M1 (Homo sapiens), sequence (P11229 whole entry, looked up): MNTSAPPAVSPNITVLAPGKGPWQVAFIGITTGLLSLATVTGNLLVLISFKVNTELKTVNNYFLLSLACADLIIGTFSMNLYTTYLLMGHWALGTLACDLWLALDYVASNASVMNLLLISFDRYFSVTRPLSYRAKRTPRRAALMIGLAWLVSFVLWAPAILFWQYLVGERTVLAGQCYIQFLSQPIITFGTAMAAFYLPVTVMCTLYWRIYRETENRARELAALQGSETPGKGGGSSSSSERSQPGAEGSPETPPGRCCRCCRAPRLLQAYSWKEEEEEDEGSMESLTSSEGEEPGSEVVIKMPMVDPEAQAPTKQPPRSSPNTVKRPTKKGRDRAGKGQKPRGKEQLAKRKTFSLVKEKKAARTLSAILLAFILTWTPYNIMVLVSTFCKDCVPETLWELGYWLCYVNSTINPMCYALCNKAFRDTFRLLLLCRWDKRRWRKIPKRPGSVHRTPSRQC
KiSS-1 receptor (Homo sapiens), sequence (Q969F8 whole entry, looked up): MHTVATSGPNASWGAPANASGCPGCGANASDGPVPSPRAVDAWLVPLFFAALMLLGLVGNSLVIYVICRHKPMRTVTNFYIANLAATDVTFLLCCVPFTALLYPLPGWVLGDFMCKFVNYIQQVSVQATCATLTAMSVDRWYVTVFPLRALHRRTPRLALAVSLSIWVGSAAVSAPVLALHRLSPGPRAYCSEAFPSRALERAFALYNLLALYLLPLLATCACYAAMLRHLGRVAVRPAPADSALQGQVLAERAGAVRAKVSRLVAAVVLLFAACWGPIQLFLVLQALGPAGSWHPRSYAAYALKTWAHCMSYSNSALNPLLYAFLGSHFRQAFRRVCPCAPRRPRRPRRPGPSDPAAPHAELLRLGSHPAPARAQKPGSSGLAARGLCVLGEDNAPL

In the case of `CCCc1ccccc1O`, the Potency result in [1], in assay [2], in [3], in assay [4], in [5] and in assay [6] was “inactive” throughout. For the same molecule, the Potency result in [7], in [8], in assay [9], in [10], in assay [11] and in assay [12] was “inactive” each time. Also, the Potency entry in assay [13], in [14], in assay [15], in [16], in assay [17] and in [18] was “inactive” each time. Further, the Potency entry in [19] is “inactive”.
In the case of `Cc1cc(C2CCCCC2)n(O)c(=O)c1`, the Potency in [1] is 13.3 µM (active). The Potency entry in assay [2], in [3], in assay [4], in [5], in [20] and in assay [8] was “inactive” in each case. The Potency entry in assay [14], in assay [17] and in assay [18] was “inactive” in each case.
On to `CC(C)c1ccccc1N`, for which the Potency entry in assay [1], in assay [2], in assay [3], in [4], in [5] and in assay [20] was “inactive” throughout. Also, the Potency result in assay [6], in assay [7], in [8], in assay [9], in assay [10] and in [11] was “inactive” in each case. Further, the Potency entry in assay [12], in assay [13], in [14], in assay [15], in assay [16] and in assay [17] was “inactive” in each case. The Potency result in assay [18] and in [19] was “inactive” in each case.
Consider `COc1cc(NS(=O)(=O)c2ccc(N)cc2)nc(C)n1`, for which the Potency result in assay [1], in assay [2], in assay [3], in assay [4], in assay [5] and in [6] was “inactive” each time. The Potency result in assay [7], in assay [8], in [9], in [10], in assay [11] and in assay [12] was “inactive” each time. Also, the Potency result in assay [13], in assay [14], in assay [15], in [16], in assay [17] and in assay [18] was “inactive” in each case. Besides, in assay [19], the Potency entry was “inactive”.
Regarding `CC[N+](C)(CC)CC`, the Potency entry in assay [1], in assay [2], in assay [3], in [4], in assay [5] and in assay [6] was “inactive” each time. The Potency result in [7], in assay [8], in assay [9], in assay [10], in [11] and in [12] was “inactive” each time. Further, the Potency result in [13], in [15], in assay [16], in assay [17], in assay [18] and in [19] was “inactive” throughout.
As for `CCCCNC1CC(C)(C)NC(C)(C)C1`, the Potency entry in assay [1], in assay [2], in assay [3], in assay [4], in assay [5] and in assay [6] was “inactive” throughout. For the same molecule, the Potency entry in assay [7], in assay [8], in [9], in [10], in [11] and in assay [12] was “inactive” throughout. Further, the Potency entry in assay [13], in [14], in [15], in [16], in assay [17] and in [19] was “inactive” each time.
Turning to `O=C(O)Cc1cc(I)c(Oc2cc(I)c(O)c(I)c2)c(I)c1`, the Potency result in [1], in assay [3], in assay [4], in assay [5], in assay [7] and in assay [12] was “inactive” in each case. Moreover, the Potency result in assay [13], in assay [16], in assay [18] and in assay [19] was “inactive” in each case. Besides, the Potency is 30 µM (active) in assay [2], 17.9 µM (active) in assay [6] and 22.5 µM (active) in [8].
